Data on 40 compounds can be found in PubChem BioAssay (EPA / NIEHS).

The term AC50 denotes the midpoint of the concentration-response curve, whichever way the signal moves.

The source made the active and inactive calls. Rule for the calls: active = hit-call score of the fitted dose curve at least 0.9, where 1 is the maximum; inactive = score below 0.9.

Read-out in the experiment: Fatty Acid-Binding Protein 1 (FABP1), FABP1 (gene 2168)
Briefly: LTEA_HepaRG_FABP1: Life Technologies and Expression Analysis (LTEA) Assay for Fatty Acid-Binding Protein 1 (FABP1) using HepaRG (AID 2283494). The note with it: mRNA level, 48 h; actives raise or lower the signal. As for the experimental part:
LTEA_HepaRG is a cell based, multiplexed-readout assay that uses HepaRG, a human liver cell line, with measurements taken at 48 hours after chemical dosing on a 96-well plate.LTEA_HepaRG_FABP1 is one of 102 assay component(s) measured in the LTEA HepaRG cell culture assay. It is a marker of Steatosis.Data from the assay component LTEA_HepaRG_FABP1 was analyzed into 1 endpoint. This assay endpoint, LTEA_HepaRG_FABP1, was analyzed with bidirectional fitting relative to DMSO as the negative control and baseline of activity. Using a type of inducible reporter, measures of mRNA induction for gain or loss-of-signal activity can be used to understand regulation of transcription factor activity. To generalize the intended target to other relatable targets, this assay endpoint is annotated to the transporter intended target family, where the subfamily is fatty acid carrier protein.
A total of 1060 chemcials from the ToxCast library were tested in eight-point concentration-response experiments. Cell culture and cytotoxicity assays were conducted at Thermo Fisher Scientific's Custom Services facility (Madison, WI). A single lot of human HepaRG cells (Thermo Fisher Scientific, Frederick, MD) was used for the cell culture experiments. 96-well format collagen type I coated plates of human HepaRG cells were prepared using established methods. Briefly, cryopreserved HepaRG cells were thawed, plated at a density of approximately 100,000 cells/well in HepaRG Thaw, Plate, and General Purpose media (HPRG770, Thermo Fisher Scientific), and incubated for 48 hours. 0.5% DMSO was selected as vehicle control to balance the requisite need of DMSO in HepaRG cultures to maintain differentiation (for example, baseline metabolism, proportions of hepatocytes vs. cholangiocytes), while enabling further hepatic receptor pathway activation (for example, PXR and CAR) in response to chemical exposure. 48 hours after plating, the culture medium was replaced with HepaRG Serum-Free Incudtion Media. Cells were exposed to each test chemical in duplicate and maintained in CO2 incubators for another 48 hours. Chemical plates were thawed to room temperature and 200x concentrations of treatment groups were prepared. 8-point conentration-reponse curves were made with the highest exposure at 100 uM, followed by half-log dilutions, all in 0.5% DMSO. Each test plate contained variouse controls, induction positive controls (1mM phenobarbital), cytotoxicity positive controls ([…] aflatoxin B1), vehicle controls (0.5% DMSO), and total lysis controls (0.5% DMSO). Cell morphology images were taken using an Essen IncuCyte FLR automated microscope, with six 96-well plates imaged in about 24 minutes. Images were captured and exported and JPEG files. Spent culture media was transfered to black-well plates for the LDH assay, and remaining media was sorted at -80 C for later use. Cells were treated with RLT buffer and frozen until shipped for gene expression analysis. Total RNA was isolated from the cell suspension in 75 uL of Buffer RLT (Qiagen, Germantown, MD 20874) by Quintiles/Expression Analysis (Durham, NC) using a custom isolation procedure. Total RNA from each plate well was transferred to a preamplification plate. Fluidigm's 96.96 Dynamic ArrayTM (Fluidigm, Amsterdam, the Netherlands) technology was used for gene expression analyses by quantitative reverse transcription polymerase chain reaction (qRT-PCR, performed by Quintiles/Expression Analysis, Durham, NC)89. Standard TaqManTM Assays (Applied Biosystems/ThermoFisher Scientific, Foster City, CA) were used to assess the expression of 93 genes selected based on their selectivity and sensitivity to important hepatic receptors known to be modulated by environmental chemicals; importance in human hepatocyte functionality; and hepatotoxicity. […]
As to `CCC(C)N(C)C(=O)c1cc2ccccc2c(-c2ccccc2Cl)n1` (stereo not given), the AC50 is 13 µM (active).
Same read-out and setting: to `Cc1cc(SC2=C(O)C[C@@](CCc3ccc(N)cc3)(C(C)C)OC2=O)c(C(C)(C)C)cc1CO` belongs 3.12 µM (active).
Still for that read-out and setting: to `CC(C)(O)c1ccc(CNC(=O)c2cccnc2Oc2ccc(F)cc2)cc1` belongs 21.9 µM (active).
Consider `COC(=O)CCC(=O)OC`, for which the outcome was inactive.
On the same count and under the same terms, for `Cc1ccc(C(C)(C)C)c(O)c1` the value was “inactive”; for `S=c1[nH]c2ccccc2s1`, “inactive”; for `CCCCC(CC)CO` (stereo not given), “inactive”.
Still for that read-out and setting: to `C/C=C/C=C/C(=O)O` belongs “inactive”.
Turning to `CC(C)OC(=O)C(C)(C)Oc1ccc(C(=O)c2ccc(Cl)cc2)cc1`, the half-maximal activity concentration (AC50) is 50 µM (active).
For `CC(=O)OCC(COC(C)=O)OC(C)=O`, the result was inactive.
The same measure, in the same setting: for `NC=O` the value was “inactive”; for `Oc1ccc(O)cc1`, “inactive”.
The same measure, in the same setting: to `CC(C)c1cccc(C(C)C)c1` belongs “inactive”.
The same measure, in the same setting: to `O=C(O)CN(CC(=O)O)CC(=O)O` belongs “inactive”.
With `NC(=Nc1ccccc1)Nc1ccccc1`, the compound was classed as inactive.
With `O=C(Oc1ccccc1)c1cccc(C(=O)Oc2ccccc2)c1`, the call was inactive.
Same read-out and setting: for `Cc1c(C)c2c(c(C)c1O)CCC(C)(COc1ccc(CC3SC(=O)NC3=O)cc1)O2` (stereo not given) the value was “inactive”.
On to `O=C1OC(c2ccc(O)cc2)(c2ccc(O)cc2)c2ccccc21`, for which the result was inactive.
In the case of `O=Cc1ccccc1C=O`, the compound was called inactive.
Consider `C#CC(O)C(CC)CCCC` (stereo not given), for which the outcome was inactive.
Still for that read-out and setting: for `CCc1nc(N)nc(N)c1-c1ccc(Cl)cc1` the value was “inactive”; for `CCCCC(CC)COP(=O)(OCC(CC)CCCC)OCC(CC)CCCC` (stereo not given), “inactive”.
On the same count and under the same terms, for `Cn1cnc2c1c(=O)[nH]c(=O)n2C` the value was “inactive”.
As to `CC1=C(C)S(=O)(=O)CCS1(=O)=O`, the half-maximal activity concentration (AC50) is 88.1 µM (active).
In the case of `CC(=O)[C@@]1(O)CC[C@H]2[C@@H]3CCC4=CC(=O)CC[C@]4(C)[C@H]3CC[C@@]21C`, the compound was called inactive.
Same read-out and setting: for `Cc1cn([C@H]2C=C[C@@H](CO)O2)c(=O)[nH]c1=O` the value was “inactive”.
On to `CN(C)C(=O)NC1(c2ccccc2)CCN(CCC[C@]2(c3ccc(Cl)c(Cl)c3)CCCN(C(=O)c3ccccc3)C2)CC1`, for which the concentration at half-maximal activity (AC50) is 20.5 µM (active).
With `O=C1O[C@H]([C@H](O)CO)C(O)=C1O`, the compound was called inactive.
As to `CCCCOC(=O)CCCCC(=O)OCCCC`, the compound was classed as inactive.
On the same count and under the same terms, for `CCCCCCCCCCCCCCOS(=O)(=O)O` the value was “inactive”; for `CCc1cc(C2=C(C(=O)O)N(c3ccccc3C(F)(F)F)S(=O)(=O)c3ccccc32)cc2c1OCO2`, “inactive”; for `CN(C)C(=O)NC1(c2ccccc2)CCN(CC[C@@]2(c3ccc(F)c(F)c3)CN(C(=O)c3ccccc3)CCO2)CC1`, “inactive”.
As for `COc1ccc(OC(F)(F)F)cc1CN[C@H]1CCCN[C@H]1c1ccccc1`, the AC50 was 77.9 µM (active).
Consider `COc1ccc(C(=O)Nc2nc3ccccc3c(NCc3ccccc3)c2C#N)cc1`, for which the half-maximal activity concentration (AC50) is 18 µM (active).
As for `CCCCCCCCCCCCCCCCO`, the compound was called inactive.
For the compound `CC(=O)O`, the result was inactive.
As to `CN(C)CCCN1c2ccccc2Sc2ccc(Cl)cc21`, the AC50 is 88.3 µM (active).
In the case of `CS(=O)(=O)c1ccc([C@@H](C[C@H]2CCC(=O)C2)C(=O)Nc2cnccn2)cc1Cl`, the compound was called inactive.
Same read-out and setting: to `CC1(C)C(=O)NC(=O)N1CO` belongs “inactive”.
Still for that read-out and setting: to `CCCCCCC(C=O)=Cc1ccccc1` belongs “inactive”.
